According to the supplement of paper PMC6555819:

Key:
Test in all cases: PBM binding z-score (relative to random genomic background probes); higher = stronger binding; sequences stand for … in GC…GCGATTGACAGCGTAGAATGAAGG
[1] = system: FXR:RXRa (NR concentration 270 nM, RXRa partner concentration 90 nM)
How it was run: (§1)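 Probes were double-stranded and carried 34-nt variable regions with direct-repeat seeds, single-nucleotide variants, half-site ablations and random human genomic background sequences, printed on custom Agilent 4×180K protein-binding microarrays. Arrays were incubated 1 h with ligand-free nuclear receptor dimers in PBS pH 7.4, 2% milk, 0.02% Triton X-100, 1 mM DTT, 0.2 mg/mL BSA and 0.4 mg/ml salmon testes DNA. Antibodies against each partner (one per run) detected binding, and scanned fluorescence was regression-normalized. Binding z-scores use the random background probes as reference.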

[2] = system: LXRa:RXRa (NR concentration 270 nM, RXRa partner concentration 90 nM)
How it was run: as §1

[3] = system: LXRa homodimer (NR concentration 270 nM)
How it was run: as §1

[4] = system: LXRb:RXRa (NR concentration 270 nM, RXRa partner concentration 90 nM)
How it was run: as §1

[5] = system: LXRb homodimer (NR concentration 270 nM)
How it was run: as §1

[6] = system: PPARa:RXRa (NR concentration 270 nM, RXRa partner concentration 90 nM)
How it was run: as §1

[7] = system: PPARg:RXRa (NR concentration 180 nM, RXRa partner concentration 90 nM)
How it was run: as §1

[8] = system: PPARg:RXRa 270nM:90nM, anti-RXR (NR concentration 270 nM, RXRa partner concentration 90 nM)
How it was run: as §1

[9] = system: PPARg:RXRa 30nM:10nM, anti-RXR (NR concentration 30 nM, RXRa partner concentration 10 nM)
How it was run: as §1

[10] = system: PPARg:RXRa 90nM:30nM, anti-RXR (NR concentration 90 nM, RXRa partner concentration 30 nM)
How it was run: as §1

Sequence | PBM binding z-score [1] | PBM binding z-score [2] | PBM binding z-score [3] | PBM binding z-score [4] | PBM binding z-score [5] | PBM binding z-score [6] | PBM binding z-score [7] | PBM binding z-score [8] | PBM binding z-score [9] | PBM binding z-score [10]
GTAACGAGGGCAAAGTTGATAGCATCTGTCGACG | 1.48 | 1.29 | -0.238 | 1.17 | 0.169 | 4.2 | 7.58 | 7.24 | 6.77 | 7.65
TAGCCTAGGTAATTGGGCCAGTATAGTACGCATC | -0.768 | -1.07 | -0.581 | -0.51 | -0.491 | 0.679 | 0.785 | 0.424 | -0.205 | -0.132
ATCTCTAGGTAACAAGTTCAGTAAAAGAGAGGAC | 0.872 | 1.08 | 1.01 | 0.953 | 1.1 | 1.81 | 1.76 | 2.11 | 0.675 | 1.82
ACTTACGGGGCAACGAGGTTATAGCACGCGTATA | 0.934 | 0.688 | -0.335 | 1.73 | 0.511 | 2.21 | 1.64 | 1.26 | 0.448 | 1.2
TTACCAGGGTGAAAGGTCGTTGATGCACGCCTTG | 3.76 | 3.21 | 0.701 | 3.12 | -0.0752 | 5.36 | 8.62 | 7.7 | 6.89 | 9.22
CCAGACAGCTGAGAAGGTAACTCAGCCTCGATTA | -0.225 | -0.563 | -0.25 | -0.499 | -0.831 | -0.574 | -0.129 | -0.555 | -0.623 | -0.881
TCATATAGATAAATGCTAGGTGAAAGTCCGATCT | 0.784 | 0.813 | 0.103 | 0.591 | -0.152 | 0.912 | 0.876 | 2.09 | 3.93 | 3.03
GCTCGGAGCACAAGGTCAGAGCTTTGTCCGTAGA | 1.22 | 1.42 | -0.454 | 0.993 | -1.38 | 2.34 | 0.273 | 1.03 | -0.387 | 0.2
TCTCGGAGGACATGAAAGGTCAGAGCTCGACATC | 2.65 | 3.67 | 2.92 | 3.09 | -0.221 | 3.34 | 1 | 2.68 | 2.8 | 2.61
CAAACAGGGTCAGCTAGGCCAGAGTAGGGACGGC | 4.65 | 2.73 | -0.316 | 2.21 | 0.0212 | 4.47 | 3.5 | 3.57 | 0.838 | 2.35
GGAACGAGGGCAAAGTTGATACCATCTGTCGACG | 1.54 | 1.06 | 0.172 | 1.17 | -0.157 | 4.04 | 6.72 | 6.85 | 6.52 | 7.6
CCTATTAGTTGACCATAAGGGCAGCCGAAGCTCG | 0.542 | -0.0359 | 0.036 | 0.218 | 0.392 | 0.0636 | 0.126 | 0.442 | -0.292 | -0.0917
ATCGAAAGGTCCTGAGGTGAGTATACAGAAAGGC | 0.12 | 0.275 | -0.698 | 0.248 | -0.388 | 1.21 | 0.686 | 0.415 | 0.534 | 1.08
TAGCCTAGGTCATTGGGCCTGTATAGTACGCATC | 4.24 | 3.47 | 0.96 | 2.39 | -0.0318 | 3.52 | 2.18 | 2.86 | 0.506 | 1.59
ATATGTAGGTTAGCTGGGGTCATCCAGACTAGGC | 4.52 | 5.5 | 2.24 | 4.39 | 0.905 | 5.22 | 5.73 | 5.6 | 2.9 | 4.8
CCTACTGGGCCATCTGGTCATTGATATCAACGTT | -0.161 | -0.364 | -0.126 | -0.0941 | -0.192 | 0.878 | 1.09 | 2.19 | 0.303 | 1.69
ACTTACGGGTCAACGAGGTTGTAGCACGCGTATA | 6.76 | 4.66 | 0.172 | 4 | 0.502 | 5.6 | 5.04 | 4.93 | 1.89 | 3.69
GGGACTGGGGCATCAGCAGGTTACCATAACTTAA | 0.464 | 0.607 | 0.713 | 1.81 | 2.25 | 2.25 | 3.27 | 2.6 | 0.527 | 1.93
CCTAGTAGGCCAATCTGGGTCACTCAAGGCTTGA | 0.701 | 1.69 | -0.399 | 1.2 | -0.38 | 3.58 | 3.41 | 3.08 | 0.257 | 2.26
CAAACTAGGTCCCAGAGGTCAAAGTCCGTGCGTA | 4.91 | 5.18 | 5.61 | 5.18 | 1.42 | 4.98 | 4.51 | 4.75 | 2.13 | 4.08
ATCGAAAGGTCGAAGGTGAATATACCCACCCGAA | 5.04 | 4.06 | 0.547 | 3.42 | 0.763 | 5.24 | 5.61 | 5.45 | 2.92 | 4.71
TCGTATAGGTAAAGGTGAAAGTCGAACGATATGA | 1.05 | 1.45 | 0.11 | 1.11 | -0.167 | 2.87 | 2.34 | 3.99 | 3.45 | 3.86
CCTACTGGGCCAAAAAGGTCTTTGATGCCGATAA | -0.753 | -0.556 | -0.512 | -0.343 | -1.15 | 0.669 | 0.196 | 1.01 | -0.425 | 0.203
TCTTGTATATCAGCAGGTTAAGAAAGCTGGCCAA | 0.775 | 0.883 | 0.29 | 1.03 | 0.727 | 0.972 | -0.165 | 1.63 | 3.19 | 2.42

Sequence | PBM binding z-score [1] | PBM binding z-score [2] | PBM binding z-score [3] | PBM binding z-score [4] | PBM binding z-score [5] | PBM binding z-score [6] | PBM binding z-score [7] | PBM binding z-score [8] | PBM binding z-score [9] | PBM binding z-score [10]
TAGCCTAGGTCATGGGCCAGTATTCCACGCGAAC | 4.39 | 3.5 | 0.0514 | 2.3 | -0.499 | 4.12 | 3.67 | 3.49 | 1.17 | 2.47
CCTACCAGGCCAATCTGGGTCACTCAAGGCTTGA | 1.15 | 1.52 | 0.0755 | 1.01 | -0.051 | 2.92 | 2.3 | 2.4 | -0.0148 | 1.57
CCTACTGGGCCACGAAAGGTCATTGATTCAGTGA | 3.58 | 5.34 | 4.9 | 4.15 | 0.552 | 4.58 | 4.57 | 5.08 | 2.53 | 4.4
TCTAGCAGTCCAGAGGGTCACTCAAGAGGTACGG | 0.754 | 0.962 | -0.326 | 1.19 | -1.12 | 2.06 | 0.609 | 1.52 | 2.05 | 1.63
TCTTGTAGATAAACAGGAGGTTAAGAAAGATCGA | 0.162 | 1.13 | 0.276 | 1.01 | -0.398 | 1.27 | 0.346 | 1.3 | 2.82 | 1.89
TCTGGTTGGTCAAAGGTCACACACTCGAAATGCG | 6.33 | 5.91 | 4.59 | 5.75 | 2.86 | 6.43 | 10.3 | 9.3 | 8.98 | 10.5
CGTCAAAGTTCAACTAAGATAACGTAAAGCACGC | 6.92 | 6.3 | 4.03 | 4.14 | 2.68 | 5 | 4.94 | 5.19 | 2.56 | 4.27
CCTACTGGGCCACGAAAGGTCATTGAATCAGTGA | 3.69 | 5.1 | 4.09 | 4.26 | 0.492 | 4.68 | 4.56 | 5.1 | 2.28 | 4.03
TCATATAGGTAAGCAGGTGAAAGTCCGTAAGTTA | 0.125 | 0.178 | -0.0439 | 0.39 | -0.523 | 1.74 | 2.16 | 3.14 | 3.46 | 3.36
TCGAGTAGGTTAGTCGGCGCATTCAGCCAACATA | -0.102 | -0.169 | -0.745 | -0.439 | -1.53 | 0.0972 | -0.358 | 0.362 | 0.699 | 0.562
ACTATTAGTTGAGACGCGGGCAACCGATAGGTTG | -0.0666 | -0.0998 | -0.325 | -0.488 | 0.193 | -0.624 | 0.371 | -0.414 | -0.25 | -0.167
TCTTGTAGATCAACAGGAGGTTGAGAAAGATCGA | -0.0264 | -0.201 | -0.188 | -0.211 | -0.144 | 0.467 | -0.1 | 1.33 | 2.81 | 2.24
CCTACTGGGCCAAAGGTCATTGATTCCAATGCTC | 4.82 | 5.3 | 4.17 | 4.72 | 0.913 | 6.33 | 12 | 10.5 | 10.7 | 11.4
AGTCAAAGCTCACTAGGTAACGTAAGATTCAGCT | -0.693 | -0.67 | -0.464 | -0.615 | -0.437 | 0.637 | 0.855 | 0.165 | 0.0714 | -0.118
CCGACTGGGGCAAAGGTTACCAAACTCAGTACGA | 1.54 | 1.78 | 0.0328 | 2.27 | -1.29 | 5.64 | 10.5 | 9.36 | 9.35 | 10.6
ATATGTAGGGTACATCCGGGTCATTCAGGCTATG | 1.96 | 2.96 | 1.43 | 2.4 | 1.27 | 3.89 | 4.04 | 3.53 | 1.46 | 2.33
AATACAGGGTCATCGTAGGCCAGAGTGCGCACAG | 7.13 | 6.46 | 2.47 | 4.75 | 1.07 | 5.99 | 6.7 | 6.16 | 2.72 | 4.73
TCAGACAGGTGAAGGTAACACAGGTACGCAGTCG | 1.04 | 1.17 | 0.113 | 1.01 | 0.0867 | 1.53 | 1.29 | 2.67 | 3.9 | 3.28
CCTAGTTGGTGAAGGTCACACACGCTATAGGTAC | 2.89 | 3.37 | 1.45 | 3.42 | 0.755 | 3.66 | 2.32 | 3.03 | 1.1 | 1.97
TCTTGTAGAACAGCAGGTTAAGAAAGCTGGCCAA | -0.25 | -0.235 | -0.708 | -0.0015 | -0.898 | 0.675 | -0.134 | 1.17 | 2.2 | 1.9
CCGAGTAGGTTGTGGGGCATTCAGGCAACGGTGA | -0.145 | -0.118 | 0.0165 | 0.178 | -0.163 | 0.496 | 0.169 | 1.61 | -0.549 | 0.776
ATCGGAAGGTCGTGAGGTGAGTATACAGAAAGGC | 2.73 | 1.85 | 0.212 | 1.69 | 0.0341 | 3.13 | 1.68 | 1.63 | 0.466 | 0.932
TGAATGAGGTTAAAGATCAAGGAACGTGGCGTCG | 3.35 | 2.61 | -0.438 | 1.96 | 0.0283 | 4.79 | 6.53 | 6.53 | 5.25 | 6.93
TCTGCTAGGTCAGTTGGTGAGCTAACGAGCTGCC | 0.898 | 0.467 | -0.796 | -0.0479 | 0.264 | 0.853 | -0.0831 | 1.38 | 1.18 | 1.13
